Compound activity as filed in PubChem.
Rows were chosen to be rich in hits. Some 12% of all compounds tested hit in one or more screens of this group.
CHOP inhibitor – inhibitors of CHOP promoter induction, primary screen, cell-based, unfolded protein response, luciferase reporter. CHO-K1 CHOP-promoter luciferase, tunicamycin-induced, 15-18 h. inhibition, % at 10 µM. hit rate 3.8% among 220,000. AID 2732, 2010;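 active means compounds that reduced the stress-induced luciferase reporter signal by more than about 70% of percent inhibition, limit read from the data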
L major viab – Leishmania major promastigote growth inhibition, primary screen | Leishmania major promastigotes, resazurin fluorescence viability | inhibition, % at 10 µM | hit rate 9% among 200,000 | AID 1063, 2008; in the data active means inhibition above about 50%;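 further: promastigotes grown with compound for 44 hours at 28 °C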
WT yeast gro inh – growth inhibition of WT strain, primary screen, mitochondrial fusion inhibitor project, WT and mutant strains, chemical genetic | mitochondrial fusion phenotypic screen | inhibition, % at 10 µM | hit rate 2.1% among 190,000 | AID 1362, 2008; in the data active means inhibition above about 58%; tested in S. cerevisiae
Arbovirus inh – antivirals against arbovirus infection, primary screen, cell-based, full library, 10K replicate subset | arbovirus infection cell-based antiviral screen | inhibition, % at 10 µM | hit rate 0.37% among 200,000; in the data active means inhibition above about 30%
Hits are given with their value; . = inactive; / = not tested or not shown.

SMILES	CHOP inhibitor	L major viab	WT yeast gro inh	Arbovirus inh
Cn1cccc1Cc1nnc(SCC(=O)NCC2CCCO2)n1C (centres undefined)	.	.	.	.
CC(C)(CN1CCN(C(c2ccccc2)c2ccccc2)CC1)NS(=O)(=O)c1ccccc1	.	/	/	/
CC(C)CC(=O)NC1(C(F)(F)F)C(=O)N(CC(C)C)C2=C1C(=O)CC(C)(C)C2 (centres undefined)	.	.	.	.
Cc1c(-c2cc(C(=O)O)c3ccccc3n2)cnn1C	.	.	.	.
CN1CCCN(c2ncnc3scc(-c4ccc(F)cc4)c23)CC1	.	.	.	.
Cc1ccnc(NS(=O)(=O)c2cccc([N+](=O)[O-])c2)c1	.	/	/	/
Oc1cc(-c2ccccc2)c2ccccc2c1	101	.	.	.
Clc1ccc(CSC2=NCCCN2)cc1Cl	.	91	.	.
Cc1cc([N+](=O)[O-])nn1CCCC(=O)NC(C)c1ccccc1 (centres undefined)	.	51	.	.
Cc1ccc(CN2CCN(CCCc3ccccc3)CC2CCO)cc1 (centres undefined)	.	86.7	.	.
Cc1ccc(S(=O)(=O)c2c[nH]c3cc4c(cc3c2=O)OCO4)cc1	.	/	/	/
CCOC(=O)C1=NN(c2ccccc2)C2=NC(C)=C(C(=O)OC)C(c3ccc(C)cc3)N12 (centres undefined)	.	.	70	.
C=CCn1c(C(CC(C)C)CC(C)O)n[nH]c1=S (centres undefined)	.	.	.	.
Cc1oc(-c2ccc(Cl)cc2)nc1CN1CCC(C(=O)NCc2cccs2)CC1	.	.	.	.
CCOC(=O)c1ccc(NC(=O)COc2ccc(CNC3CCCCC3)cc2OC)cc1	.	93.7	.	.
CCCCn1c(O)c(/C=C/C=C/C=Nc2ccccc2)sc1=S	.	.	.	.
COCCn1c(=NC(=O)c2ccc3c(c2)OCCO3)sc2cc(S(N)(=O)=O)ccc21	.	.	.	.
O=C(c1ccccc1F)N1CCN(c2ccc([N+](=O)[O-])c3cccnc23)CC1	.	63	.	.
CCCC(=O)NC(c1ccc(OCC)cc1)c1ccc(OC)c(OC)c1 (centres undefined)	.	/	/	/
OC1(c2cccc(F)c2)CCN(Cc2ccncc2)CC1	.	93.6	.	.
CCN(CC)c1ccc(NC(=O)COc2ccccc2C#N)cc1S(=O)(=O)Nc1ccc(OC)cc1	.	99	.	.
Cc1nn(C)cc1C(C(=O)NC1CCCCC1)N(C(=O)Cc1cccs1)c1ccc(Cl)cc1 (centres undefined)	.	85.1	.	.
CC(=C/c1ccccc1)/C=N/Nc1nc(N2CCOCC2)nc(N2CCOCC2)n1	.	63	.	.
Cc1nc(NC2=NCN(CCCN3CCOCC3)CN2)nc2c(C)cccc12	.	88	.	.
CCCNc1nc(C)cc(-c2cc(-c3ccc(Cl)cc3)on2)n1	.	/	/	/
SMILES	CHOP inhibitor	L major viab	WT yeast gro inh	Arbovirus inh
COCC(=O)OCC(=O)Nc1ccccc1-c1ccccc1	.	.	.	.
O=C1c2cnccc2CN1Cc1ccccc1	.	.	.	.
COc1ccc(-c2noc(CSc3nc4sc(C)c(C)c4c(=O)n3-c3ccccc3)n2)cc1OC	.	.	.	.
COc1ccccc1Cc1nc(-c2cccnc2)no1	.	/	/	/
C=CCSc1nnc(NC(=O)CSc2nc3ccccc3o2)s1	.	.	.	36.4
CCOCCCNC(=S)Nc1ccc2nc3n(c(=O)c2c1)CCCCC3	.	.	.	.
CCOC(=O)c1c(-c2ccccc2)oc2ccc(O)c(CN3CCN(C)CC3)c12	.	89	.	.
CC1CCC2(CC1)NC(=S)N(c1ccccc1)N2 (centres undefined)	.	79.4	.	.
O=C(NC(Nc1cc(C(F)(F)F)ccc1Cl)C(=O)c1ccccc1)c1ccccc1 (centres undefined)	.	.	.	.
Nc1cccn2c(-c3ccc(Cl)c(Cl)c3)cnc12	.	64.7	.	.
Cc1cc(NC(=O)NN2CCOCC2)nn1-c1c(Cl)cc(Cl)cc1Cl	.	/	/	/
COCCN(CC(=O)Nc1ccccc1)S(=O)(=O)c1ccc(S(=O)(=O)N2CCCC2)cc1	.	.	.	.
CC1CCN(CC(CS(=O)(=O)c2ccc([N+](=O)[O-])cc2)N2CCC(C)CC2)CC1 (centres undefined)	71	/	/	/
N#CC1=C(SCC(=O)NC2CC2)NC(=O)C(C#N)C12CCCCC2 (centres undefined)	.	.	.	.
O=C1c2cccc(Cl)c2C(=O)c2c1cccc2N1CCCC1	/	.	/	/
COc1ccccc1/C=C/C=N/n1c(-c2ccncc2)n[nH]c1=S	.	.	.	.
COc1ccc(S(=O)(=O)N2CCOCC2)cc1NC(=O)COC(=O)c1ccc(C)s1	.	.	.	.
Cc1ccc(N(NC(=O)C(O)(c2ccccc2)c2ccccc2)C(=O)CCl)cc1	.	88	.	.
CC1CC(C)CN(c2ncc3c(n2)CC(c2ccccc2)CC3=O)C1 (centres undefined)	.	.	71	.
CCN(CCCNC(=O)CCCOc1cc(=O)n(C)c2ccccc12)Cc1ccccc1	.	86	.	.
CNC(=S)N1N=C(c2ccc(C)cc2)CC1c1cc(OC)ccc1OC (centres undefined)	.	53.0	.	.
CC(C)c1ccc(N(CC(=O)NCCSC(C)(C)C)S(C)(=O)=O)cc1	.	.	.	.
CCN(c1ccccc1)S(=O)(=O)c1ccc(Cl)c(C(=O)NCCc2ccc(OC)cc2)c1	.	89	.	.
CCOC(=O)C1=C(C)NC2=C(C(=O)CCC2)C1c1cccs1 (centres undefined)	.	.	.	.
Cc1c(CCCN)c2ccccc2n1Cc1ccccc1	.	91.9	.	.
SMILES	CHOP inhibitor	L major viab	WT yeast gro inh	Arbovirus inh
COc1cc(C(=O)OCC(=O)NC2CCS(=O)(=O)C2)ccc1OCc1c(C)noc1C (centres undefined)	.	.	.	.
CCn1c(SCC(=O)NCc2ccccc2)nnc1-c1cccnc1	.	.	.	.
Cc1nn(C)cc1C(=O)Nc1cc(Oc2ccc(Cl)cc2)cc([N+](=O)[O-])c1	82	.	.	.
Cc1cc(Cl)cc(Cl)c1OCCOCCN(C)C	.	65	.	.
O=C1CC(N2CCN(Cc3ccccc3)CC2)C(=O)N1CCc1ccccc1 (centres undefined)	.	88.4	.	.
COc1ccc(NC(=S)N2CCN(Cc3ccco3)CC2)c(OC)c1	.	.	.	.
CN1CCN(C(=S)c2cn(Cc3ccc(F)cc3)c3ccccc23)CC1	.	51	.	.
Cc1ccc(C(c2nnnn2CS(=O)(=O)c2ccc(C)cc2)N2CCN(c3ncccn3)CC2)cc1 (centres undefined)	.	.	.	.
Cc1ccc2cccc(Oc3ccc([N+](=O)[O-])cc3[N+](=O)[O-])c2n1	.	.	.	.
COCCOc1cc(Nc2nnc(C(F)(F)F)s2)c(Cl)cc1Cl	77	63	.	.
Cc1ccc(S(=O)(=O)N2CCCCC2)cc1NC(=O)c1ccccn1	.	/	/	/
Cc1nn(C)c(C(=O)N/N=C/c2ccc(C(F)(F)F)cc2)c1[N+](=O)[O-]	.	.	.	.
COc1ccccc1NS(=O)(=O)c1cc(NC(=O)c2cccs2)ccc1N1CCCC1	.	94	.	.
Cn1c(=O)c(C(=O)CCl)c(N)n(Cc2ccccc2)c1=O	.	.	.	.
COC(=O)c1ccc(C(=O)OC)c(NC(=O)COC(=O)C2CCCCC2)c1	.	.	.	.
COc1ccccc1NS(=O)(=O)c1cc(NC(=O)C(C)C)ccc1N1CCCCC1	.	.	.	.
CC1(C)CC(=O)C=C(NCCc2c[nH]c3ccccc23)C1	.	/	/	/
O=C(Cn1cc(C(F)(F)F)ccc1=O)N/N=C/c1ccccc1	.	.	.	.
CCN(CCCNC(=O)COc1cc(=O)n(CC)c2ccccc12)Cc1ccccc1	.	.	.	.
O=S(=O)(c1ccccc1)c1nc(-c2ccco2)oc1Nc1ccccc1	.	76	.	.
